Outcome and AC50 data for 7 compounds are collected here from PubChem BioAssay (EPA / NIEHS).

Read-out in test [1]: Thyroid Hormone Responsive (THRSP), THRSP (gene 7069)
The test can be described thus: LTEA_HepaRG_THRSP: Life Technologies and Expression Analysis (LTEA) Assay for Thyroid Hormone Responsive (THRSP) using HepaRG (AID 2283536; active = hit-call score of the fitted dose curve at least 0.9, where 1 is the maximum; inactive = score below 0.9). The following applies: mRNA level, 48 h; actives raise or lower the signal. A digest of the protocol: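 THRSP transcript quantified by Fluidigm qRT-PCR against three housekeeping genes after 48 h chemical exposure of HepaRG cells in serum-free induction medium; eight-point half-log series, top 100 uM, 0.5% DMSO vehicle, duplicate wells.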

Read-out in test [2]: Cellular tumor antigen p53 (Homo sapiens) (UniProt P04637)
The test can be described thus: LTEA_HepaRG_TP53: Life Technologies and Expression Analysis (LTEA) Assay for Tumor Protein P53 (TP53) using HepaRG (AID 2283537; active = hit-call score of the fitted dose curve at least 0.9, where 1 is the maximum; inactive = score below 0.9). Conditions: mRNA level, 48 h; actives raise or lower the signal. The procedure, abridged: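 Gain or loss of TP53 mRNA signal is scored relative to 0.5% DMSO after 48 h chemical treatment of HepaRG liver cells, tested in duplicate at eight half-log concentrations up to 100 uM.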

Read-out in test [3]: UDP glucuronosyltransferase (UGT1A1), UGT1A1 (gene 54658)
As to the kind of experiment: LTEA_HepaRG_UGT1A1: Life Technologies and Expression Analysis (LTEA) Assay for UDP glucuronosyltransferase (UGT1A1) using HepaRG (AID 2283538; active = hit-call score of the fitted dose curve at least 0.9, where 1 is the maximum; inactive = score below 0.9). Conditions: mRNA level, 48 h; actives raise or lower the signal. The procedure, abridged: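 HepaRG, 48 h chemical exposure (top 100 uM, half-log 8-pt, 0.5% DMSO vehicle), duplicate wells; qRT-PCR (TaqMan, Fluidigm array) for UGT1A1 mRNA, housekeeping-normalized; bidirectional curve fit vs DMSO baseline.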

Read-out in test [4]: UDP glucuronosyltransferase (UGT1A6), UGT1A6 (gene 54578)
The test can be described thus: LTEA_HepaRG_UGT1A6: Life Technologies and Expression Analysis (LTEA) Assay for UDP glucuronosyltransferase (UGT1A6) using HepaRG (AID 2283539; active = hit-call score of the fitted dose curve at least 0.9, where 1 is the maximum; inactive = score below 0.9). Conditions: mRNA level, 48 h; actives raise or lower the signal. The procedure, abridged: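 HepaRG, 48 h post-plating switch to serum-free induction medium; chemical 48 h, 100 uM top, half-log x8, duplicate, 0.5% DMSO. Phenobarbital 1mM induction control. UGT1A6 mRNA by TaqMan qRT-PCR; gain/loss fit vs DMSO.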

Read-out in test [5]: X-box binding protein 1 (XBP1), XBP1 (gene 7494)
The test can be described thus: LTEA_HepaRG_XBP1: Life Technologies and Expression Analysis (LTEA) Assay for X-box binding protein 1 (XBP1) using HepaRG (AID 2283540; active = hit-call score of the fitted dose curve at least 0.9, where 1 is the maximum; inactive = score below 0.9). Conditions: mRNA level, 48 h; actives raise or lower the signal. The procedure, abridged: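 Transcript levels of XBP1, measured by qRT-PCR and normalised to three housekeeping genes, were fitted bidirectionally relative to 0.5% DMSO controls. Human HepaRG cells received eight-point half-log dilutions from 100 uM for 48 h.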

A short description of test [6]: LTEA_HepaRG_LDH_cytotoxicity: Cytotoxicity Assessment in the Life Technologies and Expression Analysis (LTEA) Assay (AID 2283563). A digest of the protocol: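 Cells were thawed and plated for 48 h. Medium was then replaced with serum-free induction medium. Chemicals (8 half-log points, maximum 100 uM, 0.5% DMSO) were added in duplicate for 48 h, after which spent medium was assayed for LDH.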

Test [7] is described as follows: ATG_XTT_Cytotoxicity: Cytotoxicity Assessment in the Attagene TRANS-FACTORIAL HepG2 Assay (AID 2283584). A digest of the protocol:
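Cells: human HepG2, transiently transfected with MRTU reporter constructs. Exposure 24 h. Readout: XTT, cell number. Baseline/neg ctrl DMSO; loss-of-signal scored.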

Test [8] in a line: TOX21_p53_BLA_p2_viability: Viability Assessment in the Tox21 HCT-116 p53 Agonism Beta-lactamase Assay, Phase 2 (AID 2283591).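 Note: compound exposure lasted 16 h at 37 °C; actives lower the ATP signal meaning cytotoxicity.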 The procedure, abridged: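 Cytotoxicity readout: CellTiter-Glo ATP luminescence, 30 min at room temperature, after the beta-lactamase read. Cells were HCT116 exposed 16 h at 37C to compounds pin-transferred at 217-fold dilution from DMSO stocks.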
Test [9] has as its target Cellular tumor antigen p53 (Homo sapiens) (UniProt P04637). The test can be described thus: TOX21_p53_BLA_p2_ratio: Tox21 HCT-116 p53 Agonism Beta-lactamase Assay, Ratio, Phase 2 (AID 2283592). A digest of the protocol:
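Plated HCT116 p53-bla cells (4000/well) received compound after 5 h, then 16 h at 37C/5% CO2. CCF4-AM added, 2 h RT. Ratio of 460 to 530 nm emission taken as the p53 reporter signal.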

Test [10] is described as follows: TOX21_p53_BLA_p3_viability: Viability Assessment in the Tox21 HCT-116 p53 Agonism Beta-lactamase Assay, Phase 3 (AID 2283593).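 Note: cells exposed to compound for 16 h before reading.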 A digest of the protocol: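 Cellular ATP was quantified by CellTiter-Glo luminescence, read after 30 min at room temperature. Beforehand, HCT116 cells (4000/well) received compound 5 h post-seeding, 217-fold diluted from DMSO, then incubated 16 h at 37C.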

Test [11] can be described thus: TOX21_p53_BLA_p4_viability: Viability Assessment in the Tox21 HCT-116 p53 Agonism Beta-lactamase Assay, Phase 4 (AID 2283597).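 Note: hits lower the luminescence signal meaning cytotoxicity.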 The procedure, abridged:
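Readout: ATP luminescence (CellTiter-Glo), measured 30 min after reagent addition at RT. The reagent followed a 2 h CCF4-AM incubation, and the cells had been exposed to compound for 16 h at 37C.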

Test [12] has as its target Cellular tumor antigen p53 (Homo sapiens) (UniProt P04637). The test can be described thus: TOX21_p53_BLA_p5_ratio: Tox21 HCT-116 p53 Agonism Beta-lactamase Assay, Ratio, Phase 5 (AID 2283599). The procedure, abridged:
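Beta-lactamase reporter ratio (blue 460 nm over green 530 nm, 405 nm excitation) after 2 h CCF4-AM loading, in HCT-116 cells exposed 16 h at 37 C to compounds pinned at 217-fold dilution. Increases relative to DMSO baseline scored.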

Test [13] is described as follows: TOX21_p53_BLA_p5_viability: Viability Assessment in the Tox21 HCT-116 p53 Agonism Beta-lactamase Assay, Phase 5 (AID 2283600). The procedure, abridged: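 Workflow: seed 4000 cells per well, wait 5 h, add compounds (DMSO, 217-fold dilution), incubate 16 h, load CCF4-AM 2 h, add CellTiter-Glo, read luminescence after 30 min.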
Test [14] can be described thus: Tanguay_ZF_120hpf_MORT_legacy: (Legacy) Oregon State University Tanguay Lab 120 Hour Post-fertilization zebrafish Assay for Mortality (AID 2283633).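 For AC50: fitted as increase in binary mortality versus DMSO negative control.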 The procedure, abridged: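 5D WT zebrafish, chorion removed 4 hpf; 1 embryo/well from 6 hpf; static exposure to 120 hpf, 28C, dark, sealed. Final DMSO 0.64%. Readout: binary mortality, brightfield, 24 + 120 hpf; DMSO as negative control.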

Test [15] is described as follows: Tanguay_ZF_120hpf_YSE_legacy: (Legacy) Oregon State University Tanguay Lab 120 Hour Post-fertilization zebrafish Assay for Yolk Sac Edema (AID 2283634).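 For AC50: actives raise the incidence of yolk sac edema above the DMSO baseline.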 A digest of the protocol: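 Dechorionate (pronase, 4 hpf) → place one 6 hpf embryo per well → static compound exposure, sealed and foil-covered, 28C, to 120 hpf → record yolk sac edema as present or absent. Final DMSO 0.64%.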

The nature of test [16]: Tanguay_ZF_120hpf_AXIS_legacy: (Legacy) Oregon State University Tanguay Lab 120 Hour Post-fertilization zebrafish Assay for Body Axis Malformation (AID 2283635).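 For AC50: potency for an increased fraction of larvae scored with body axis malformation.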 A digest of the protocol:
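Chorion is removed with pronase at 4 hpf, then single 6 hpf embryos are dosed (final DMSO 0.64%) and held statically at 28C in sealed, foil-covered plates. At 120 hpf body axis malformation is recorded as present or absent.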

Test [17] is described as follows: Tanguay_ZF_120hpf_EYE_legacy: (Legacy) Oregon State University Tanguay Lab 120 Hour Post-fertilization zebrafish Assay for Eye Malformation (AID 2283636).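 Note: binary presence or absence of eye malformation scored by brightfield in 120 hpf larvae.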 A digest of the protocol:
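Binary brightfield scoring of eye defects at 120 hpf after static exposure from 6 hpf of single pronase-dechorionated wild-type embryos (28C, 0.64% DMSO). Non-mortality endpoints omitted where embryos died; fit vs DMSO.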

A short description of test [18]: Tanguay_ZF_120hpf_SNOU_legacy: (Legacy) Oregon State University Tanguay Lab 120 Hour Post-fertilization zebrafish Assay for Snout Malformation (AID 2283637). The procedure, abridged:
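Binary snout-malformation call at 120 hpf in wild-type 5D embryos, chorion removed by pronase, under static exposure from 6 hpf at 28C (0.64% DMSO). Embryos dying by 24 or 120 hpf excluded.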

The target in test [19] is Cellular tumor antigen p53 (Homo sapiens) (UniProt P04637). The test can be described thus: TOX21_p53_BLA_p3_ratio: Tox21 HCT-116 p53 Agonism Beta-lactamase Assay, Ratio, Phase 3 (AID 2283596). The procedure, abridged: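 Cells were seeded at 4000/well, rested 5 h at 37C, then dosed with DMSO compound solutions (217-fold dilution) for 16 h. CCF4-AM substrate was loaded for 2 h at room temperature, and the 460/530 nm emission ratio was fitted for gain of signal versus DMSO.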

Test [20] has the same target. The test can be described thus: TOX21_p53_BLA_p4_ratio: Tox21 HCT-116 p53 Agonism Beta-lactamase Assay, Ratio, Phase 4 (AID 2283601). A digest of the protocol: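 Signal is the blue/green (460nm/530nm) ratio of cleaved versus uncleaved CCF4-AM substrate, read after 2 h substrate loading. Cells were HCT116 carrying the p53-responsive beta-lactamase reporter, dosed 16 h at 37C, 5% CO2; CellTiter-Glo measured in parallel.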

Results filed as inconclusive are left out. Some structures have more than one record in an assay (separate samples or runs), and their calls can disagree. Calls of active or inactive are those of the source. Rule for the calls, unless noted: active = hit-call score of the fitted dose curve at least 0.9, where 1 is the maximum; inconclusive = response in the unintended direction; inactive = score below 0.9.

Chain of Cellular tumor antigen p53 (Homo sapiens) (P04637 whole entry, looked up): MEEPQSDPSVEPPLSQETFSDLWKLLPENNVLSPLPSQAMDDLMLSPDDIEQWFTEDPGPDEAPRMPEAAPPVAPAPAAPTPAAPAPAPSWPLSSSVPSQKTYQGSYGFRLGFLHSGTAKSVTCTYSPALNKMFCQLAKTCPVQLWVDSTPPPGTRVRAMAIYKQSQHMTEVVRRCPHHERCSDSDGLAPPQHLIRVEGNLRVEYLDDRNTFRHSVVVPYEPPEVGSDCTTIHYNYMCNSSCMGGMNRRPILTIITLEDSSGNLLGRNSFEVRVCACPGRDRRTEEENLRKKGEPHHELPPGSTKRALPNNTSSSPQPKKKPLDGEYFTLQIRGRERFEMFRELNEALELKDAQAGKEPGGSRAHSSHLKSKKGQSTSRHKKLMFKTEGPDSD

As to `CC(C)=CCCC(C)CCO` (stereo not drawn), the compound was called inactive in [1], in test [2], in test [3], in test [4], in [5] and in test [6]. Moreover, the call in test [7], in test [8], in test [9], in test [10], in test [11] and in test [12] was inactive. For the same compound, the result in test [13], in test [14], in test [15], in [16], in test [17] and in [18] was inactive.

A word on the AC50: it is the concentration giving half of the maximal activity seen. In the case of `Nc1ccc(Nc2ccccc2)cc1`, the outcome in test [1], in test [2], in test [4], in test [5], in [6] and in test [8] was inactive. In addition, the outcome in [9], in test [10], in test [19], in [11], in [12] and in [20] was inactive. Moreover, the concentration at half-maximal activity (AC50) in test [3] was 50 µM (active); in [9], 86 µM (active); in test [14], 33.2 µM (active); in [15], 27.5 µM (active); in test [16] it was 43.8 µM (active); in [17] it was 45.8 µM (active). The AC50 in test [18] was 34.9 µM (active).

As to `O=C(NS(=O)(=O)/C=C/c1ccccc1)c1ccc(F)cc1Cl`, the AC50 in test [1] was 0.502 µM (active); in test [3], 17.1 µM (active); in test [5], 26.3 µM (active); in [9], 13 µM (active); in test [19], 24.9 µM (active); in test [12] it was 13.5 µM (active). For the same compound, the AC50 in [20] was 22 µM (active). Further, the call in [2], in test [4], in [6], in test [7], in test [8] and in test [15] was inactive. Also, the call in test [16] and in [18] was inactive.

Consider `CCCCCCCCCCCCc1ccccc1`, for which the compound was called inactive in [1], in [2], in [3], in test [4], in test [5] and in test [6]. The compound was classed as inactive in test [7], in [8], in [9], in [10], in [19] and in test [12]. The result in [20], in test [15], in [16], in test [17] and in test [18] was inactive.

For the compound `CC[C@H]1OC(=O)[C@H](C)[C@@H](O[C@H]2C[C@@](C)(OC)[C@@H](O)[C@H](C)O2)[C@H](C)[C@@H](O[C@@H]2O[C@H](C)C[C@H](N(C)C)[C@H]2O)[C@](C)(O)C[C@@H](C)C(=O)[C@H](C)[C@@H](O)[C@]1(C)O`, the call in [1], in [2], in test [4], in test [5], in [6] and in test [7] was inactive. Besides, the outcome in test [8], in [9], in test [10], in test [19], in test [12] and in test [20] was inactive. For the same compound, the compound was classed as inactive in [16] and in test [18]. Also, the AC50 in test [3] was 8.69 µM (active).

Regarding `C1=CCCC=CCCC=CCC1`, the result in test [1], in [2], in test [3], in test [4], in test [5] and in test [6] was inactive. Besides, the compound was classed as inactive in test [7], in test [8], in test [19], in test [11], in test [12] and in test [20]. For the same compound, the outcome in test [15], in test [16], in test [17] and in test [18] was inactive.

Consider `CCOC(=O)COc1ccc2c(c1)CC(NCC(O)c1cccc(Cl)c1)CC2` (stereo not drawn), for which the result in [1], in [2], in [3], in test [4], in [6] and in [10] was inactive. Further, the outcome in test [19], in test [12], in test [13], in test [15], in test [16] and in test [18] was inactive. In addition, the AC50 in [5] is 45.8 µM (active); in [8], 67.3 µM (active); in test [9] it was 70.3 µM (active); in test [11] it was 80 µM (active); in [20] it was 71.7 µM (active); in test [14] it was 15.6 µM (active).
